Bioassay records from PubChem.
HSP90 refold inh = inhibitors of HSP90 luciferase refolding in rabbit reticulocyte lysate | luciferase refolding luminescence, 3 h | inhibition, % at 5.6 µM | 290,000 tested, 0.91% active;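 active = inhibition above the screen-wide mean plus 3 SD, computed separately per campaign, cut at about 16% in these data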;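 also: 0% = DMSO wells and 100% = 60 µM geldanamycin wells; inhibitors lower the luminescence because luciferase stays unfolded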
LMP1 NFkB inh = reduces LMP1-driven NF-kappaB luciferase signal; inhibition, % at 12.5 µM; AID 504558; LMP1-induced NF-kappaB luciferase reporter cells, luminescence; 350,000 tested, 0.69% active; in the data active = inhibition above about 41%; inconclusive = no clear call, values can overlap the other calls;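 also: 0% = neutral control wells and 100% = reference inhibitor control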
TWEAK Fn14 block = blocks TWEAK-Fn14 interaction in a reporter cell assay | TWEAK-stimulated Fn14 reporter cells, luciferase luminescence, 8 h | inhibition, % at 10 µM | 360,000 tested, 2% active; in the data active = inhibition above about 50%
TROY signal inh = TROY signaling inhibition | Q293 LMP1-TROYcd NF-kB luciferase reporter, 4 h | inhibition, % at 10 µM | 360,000 tested, 0.98% active;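 active = compounds whose plate-normalised and pattern-corrected inhibition of the luciferase reporter signal at the single screening dose is 50% or more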
LGR2 antag = blocks bursicon-induced cAMP signaling via Drosophila LGR2; HEK293 LGR2, CRE-luciferase, bursicon-stimulated, 4 h; inhibition, % at 9.99 µM; 380,000 tested, 0.35% active;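 active = drop in luminescence signal, shown as inhibition above about 50% in the replicate tests, limit read from the data, passing the limit was not always enough; inconclusive = probably only some replicates passing the limit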;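 also: agonist challenge used bursicon conditioned medium at about half maximal strength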
aDG glyco up = increases alpha dystroglycan glycosylation; AID 624168; Pro5-aDG cells, alpha-DG glycosylation AlphaScreen (IIH6); 0% Pro5, 100% B10-LARGE cell signal; 360,000 tested, 0.22% active; activation, % at 10 µM;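 active = activation of at least 8% versus controls, or a plate z-score of at least 8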;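 also: Pro5 are CHO cells carrying HIG-tagged alpha-DG that lacks glycosylation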
HSP90 confirm = confirmation of HSP90 inhibitors; shares compounds with HSP90 refold inh; rabbit reticulocyte lysate, luciferase refolding luminescence, 3 h; inhibition, % at 5.9 µM; 2,300 tested, 64% active; AID 1846; in the data active = inhibition above about 18%;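 also: 0% = vehicle wells and 100% = reference inhibitor wells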
luciferase ctr = blocks native firefly luciferase in HSP90 counter-screen | shares compounds with HSP90 refold inh | AID 1847 | 2,300 tested, 48% active | inhibition, % at 5.9 µM | purified native firefly luciferase, luminescence;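 active = inhibition above the mean inhibition of all tested sample wells plus 3 SD, cut at about 10% in these data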;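 also: 0% = DMSO with luciferase and 100% = wells lacking luciferase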
Target sequence (P08659 whole entry, looked up): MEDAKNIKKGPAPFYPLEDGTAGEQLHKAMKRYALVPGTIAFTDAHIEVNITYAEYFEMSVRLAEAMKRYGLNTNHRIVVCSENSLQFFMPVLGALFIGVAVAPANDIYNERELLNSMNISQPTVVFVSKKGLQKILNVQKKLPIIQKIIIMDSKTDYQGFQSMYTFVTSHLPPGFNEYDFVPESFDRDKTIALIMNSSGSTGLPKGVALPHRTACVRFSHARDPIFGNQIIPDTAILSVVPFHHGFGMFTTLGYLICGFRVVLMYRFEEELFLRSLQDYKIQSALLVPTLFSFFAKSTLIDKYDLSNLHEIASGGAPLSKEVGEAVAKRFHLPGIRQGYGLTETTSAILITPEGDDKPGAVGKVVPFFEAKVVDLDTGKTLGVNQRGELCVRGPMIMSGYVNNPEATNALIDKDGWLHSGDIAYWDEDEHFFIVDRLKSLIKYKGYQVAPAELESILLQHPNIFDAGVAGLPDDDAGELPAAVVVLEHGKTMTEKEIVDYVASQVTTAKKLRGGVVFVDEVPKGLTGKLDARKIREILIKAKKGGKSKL
The depositor's hits bear a star; u = inconclusive; x = no result given. Shown are actives, neighbours in structure and some others; about 2.6% of the full set was active somewhere.

SMILES	HSP90 refold inh	LMP1 NFkB inh	TWEAK Fn14 block	TROY signal inh	LGR2 antag	aDG glyco up	HSP90 confirm	luciferase ctr
O=C(O)CCCNc1cc(N2CCC3(CC2)OCCO3)c2noc3c2c1C(=O)c1ccccc1-3	31*	x	x	x	x	x	30*	29*
O=C(O)c1ccc(N/N=C/c2ccc(OC(=O)c3cccc(Cl)c3)cc2)cc1	43*	61*	-1	53*	80*	0	85*	6
CC1=NN(C(=O)c2c(Br)c(C)nn2C)C(O)(C(F)(F)F)C1 (configuration not stated)	-1	-1	0	-17	x	0	x	x
COc1ccc(CNC[C@@H](CCCCN(C)Cc2ccc(OC)cc2)N2C[C@H](c3ccccc3)N(CCc3ccc(Cl)c(Cl)c3)C(=O)C2=O)cc1	18*	89*	97*	34	x	-1	20*	-5
CCC(=O)N1[C@H](CO)[C@H]2c3ccccc3N(C(=O)c3cnccn3)C[C@H]21	x	x	x	x	-25	x	x	x
CCOc1ccc(C(=O)OCC(=O)NCc2ccco2)cc1OCC	31*	0	-1	-16	x	0	-2	-7
Cc1cc2cc(CNC(=S)NCc3ccccc3)ccc2n1C	1	1	11	3	6	-1	x	x
Cc1ccc2nc(Cl)c(/C=N/Nc3ccc(C(=O)O)cc3)cc2c1	29*	-7	51*	26	-71	0	18*	-10
Cc1ccc(-n2nnc(-c3nccn3C)n2)cc1	33*	16	76*	31	u	0	50*	37*
O=C(Nc1cccc(Cl)c1)Nc1cccc(C(=O)O)c1	51*	43*	-3	-51	u	0	69*	63*
Cc1ccc(-c2nc3n(n2)Cc2ccccc2-3)cc1	21*	15	94*	58*	x	0	67*	61*
O=C(CC1C[C@H](C(=O)N2CCOCC2)[C@@]2(CCC3CCCC3)c3[nH]c4ccccc4c3CCN2C1=O)NCCN1CCOCC1 (some centres not stated)	x	12	0	7	-5	0	x	x
CCOC(=O)c1cn2nc(N3CCCCC3)ccc2n1	39*	59*	89*	71*	88*	0	72*	59*
O=C(Nc1ccc(F)cc1)N1C[C@@H]2[C@H](c3ccccc31)[C@@H](CO)N2C(=O)c1ccccc1	x	x	x	x	-20	x	x	x
O=C(Nc1cccc(C(=O)O)c1)Nc1cccc2ccccc12	19*	-10	-23	-42	-6	0	32*	15*
Cc1nc2ccccn2c1-c1csc(Nc2cccc(O)c2)n1	6	0	36	7	-10	0	x	x
O=C(COc1ccc2ccccc2c1)Nc1nccs1	23*	2	75*	-28	73*	0	54*	49*
Cc1noc(C)c1S(=O)(=O)N(C)C[C@@H]1Oc2ccc(NC(=O)Nc3ccc(C(F)(F)F)cc3)cc2CC(=O)N([C@H](C)CO)C[C@H]1C	x	x	x	x	-11	x	x	x
O=C(c1cc(-c2ccccc2Cl)on1)N1CCCC1	51*	23	70*	36	u	0	55*	49*
Cc1ccc(-n2nnc(-c3cccnc3)n2)cc1	x	-14	2	-47	-62	0	x	x
COc1ccc(C)cc1S(=O)(=O)N1CCCC(C(=O)N2CCN(c3ccccc3)CC2)C1 (configuration not stated)	22*	0	6	13	11	0	3	-2
N#Cc1c(NC(=O)c2nc3ncccn3n2)sc2c1CCCCC2	65*	-6	70*	3	23	0	78*	28*
CC(C)NC(=O)N1[C@H](CO)[C@H]2c3ccccc3N(C(=O)Nc3ccccc3)C[C@H]21	x	x	x	x	5	x	x	x
COc1ccc(N(CC(=O)NCC(C)C)S(=O)(=O)c2ccccc2)cc1	-3	-4	2	-3	-9	0	x	x
Cc1noc(C)c1NC(=O)Nc1cccc2c1O[C@H](CN(C)C(=O)Nc1c(C)noc1C)[C@H](C)CN([C@H](C)CO)C2=O	x	x	x	x	-8	x	x	x
SMILES	HSP90 refold inh	LMP1 NFkB inh	TWEAK Fn14 block	TROY signal inh	LGR2 antag	aDG glyco up	HSP90 confirm	luciferase ctr
Cc1oc(-c2ccc(-c3ccccc3)cc2)nc1CN(C)C1CCOC1 (configuration not stated)	75*	-27	43	-1	-98	0	86*	-2
CCOC(=O)C1CCN(c2ccc(-c3cccs3)nn2)CC1	27*	2	-25	2	12	0	34*	38*
Cc1cccc(Nc2nc(-c3ccncc3)cs2)c1	-5	-34	11	14	-72	3	x	x
CC1(C)Cc2nc3sc4c(SCC(=O)O)ncnc4c3cc2CO1	19*	52*	17	-34	9	0	31*	7
O=C(Nc1cccc(O)c1)c1cc(-c2ccccc2Cl)on1	41*	3	77*	51*	40	0	63*	48*
CC(C)c1ccc(OCc2ccc(C(=O)N3CCCC3)o2)cc1	17*	-14	-16	10	-84	1	24*	-15
CCCC(=O)Nc1ccc2c(c1)C(=O)N(C)C[C@@H](OC)[C@@H](C)CN(CC1CCOCC1)[C@H](C)CO2	x	x	x	x	5	x	x	x
C[C@@H]1CN([C@H](C)CO)C(=O)c2cc(NC(=O)c3ccncc3)ccc2O[C@@H](C)CCCCO[C@@H]1CN(C)Cc1ccncc1	x	x	x	x	6	x	x	x
C[C@H](CO)N1C[C@H](C)[C@H](CN(C)Cc2ccncc2)Oc2ncc(C#CCC3CCCC3)cc2C1=O	x	x	x	x	-12	x	x	x
Cc1[nH]nc2c1C1(CCN(C(=O)OCc3ccccc3)CC1)C(C#N)=C(N)O2	24*	0	7	13	x	0	7	4
COc1ccc(CNC(=O)COC(=O)c2ccco2)cc1	51*	-5	10	19	6	0	-7	-9
CN(C)C(=O)c1cccc(-c2ccc([C@H]3[C@H]4CN(C(=O)C5CC5)CC(=O)N4[C@H]3CO)cc2)c1	x	x	x	x	1	x	x	x
O=c1[nH]c(Nc2ccccc2)cc2ccccc12	17*	2	12	-11	20	0	25*	-1
CCN(CC)c1ccc(/C=N/Nc2nc3ccccc3[nH]2)c(O)c1	40*	55*	53*	55*	x	0	23*	-18
CCc1nc(N2CCN(C(=O)c3ccccc3)CC2)c2c3c(sc2n1)CCCC3	2	7	28	32	29	0	x	x
COc1cccc(NC(=O)N(C)C[C@@H]2Oc3cc(/C=C/c4ccccc4)ccc3S(=O)(=O)N([C@@H](C)CO)C[C@H]2C)c1	x	x	x	x	39	x	x	x
CC(C)C(=O)Nc1ccc(-c2nc3ncccc3o2)cc1	18*	5	46	19	39	0	25*	13*
